Screens deposited in PubChem BioAssay by several laboratories.
TLR9-MyD88 inh = inhibitors of TLR9-MyD88 association in cells, primary screen, cell-based, CHO, BLA complementation, fluorescence | 340,000 tested, 0.21% active | CCF4 FRET ratio | inhibition, % at 4.98 µM;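 active = inhibition above the mean over all tested compounds plus 3 SD, cut at about 21% in these data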;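 note: 0% = DMSO only wells and 100% = clavulanate BLA inhibitor control wells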
LANA-H2A inh = blockers of LANA interaction with H2A/H2B – biochemical, FP readout, HTS, primary screen; 320,000 tested, 0.6% active; cell-free LANA-H2A/H2B peptide, fluorescence polarization; Protein LANA1 (Human herpesvirus 8 type P (isolate GK18)), Q9QR71; inhibition, % (concentration not given with the values); AID 2629, 2010; in the data active = inhibition mostly above about 10%, no sharp cut-off; inactive = mostly below about 6.7%
NOD2 RIPK2 PPI = NOD2-RIPK2 binding disruptors in cells, primary screen, fluorescence, CHO cells, BLA complementation | Receptor-interacting serine/threonine-protein kinase 2 (Homo sapiens), O43353 | CCF4 ratio | inhibition, % at 4.98 µM | 360,000 tested, 0.38% active; in the data active = inhibition above about 21%;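 note: 0% = vehicle only and 100% = reference blocker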
m5-HT2A agonist = mouse Htr2a agonists via beta-arrestin recruitment, primary screen, cell-based, luminescence | 360,000 tested, 0.66% active | AID 624169, 2012 | activation, % at 7.6 µM | CHO-K1 mHTR2A beta-arrestin complementation; percent of 30 µM serotonin response;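 active = activation above a run cutoff, the mean activation of all tested compounds plus 3 SD, cut at about 14% in these data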;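 note: 0% = plate median of compound wells and 100% = 30 µM serotonin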
TLR4 MyD88 comp = inhibitors of TLR4-MyD88 association in cells, primary screen, cell-based, HeLa CL3-4, BLA complementation, FRET ratio. inhibition, % at 8.4 µM. AID 861, 2007. HeLa CL3-4 TLR4/MyD88 BLA complementation. 200,000 tested, 0.18% active; in the data active = inhibition above about 25%;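 note: 0% = vehicle and 100% = reference inhibitor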
Rtt109 Vps75 = inhibitors of C. albicans Rtt109/Vps75 HAT, primary screen, biochemical, ThioGlo CoA-SH fluorescence, plate reader. Histone acetyltransferase RTT109 (Candida albicans (strain SC5314 / ATCC MYA-2876)), …. purified Rtt109/Vps75, 4 h. inhibition, % at 34.9 µM. 330,000 tested, 0.16% active;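 active = inhibition of at least 50% in every replicate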
MOR ag counter = OPRM1 agonists via beta-arrestin recruitment, confirmation, counter-screen for mouse HTR2A agonist project, cell-based, luminescence, single concentration; shares compounds with m5-HT2A agonist; activation, % at 9.3 µM; U2OS OPRM1 beta-arrestin PathHunter; DMSO 0%, DAMGO 9.3 µM 100%; AID 624380, 2012; 2,300 tested, 5.3% active;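 active = mean activation above the mean of DMSO-only wells plus 3 SD, cut at about 0.5% in these data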
m5-HT2A ag conf = mouse HTR2A agonists, beta-arrestin recruitment, confirmation, cell-based, luminescence, CHO-K1 PathHunter, triplicate; shares compounds with m5-HT2A agonist; activation, % at 7.6 µM; 2,300 tested, 19% active; DMSO 0%, 30 µM serotonin 100%; AID 624381, 2012;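 active = mean activation across triplicates above the hit threshold derived in the original primary screen, cut at about 15% in these data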
NOD2 RIPK2 conf = NOD2-RIPK2 binding disruptors, retest, confirmation, fluorescence, CHO cells, BLA complementation, triplicate; shares compounds with NOD2 RIPK2 PPI; CCF4 FRET; inhibition, % at 4.98 µM; 1,200 tested, 70% active; AID 624370, 2012;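 active = mean inhibition across replicates above a set limit taken from the earlier primary screen, cut at about 21% in these data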;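 note: 0% = DMSO-only wells and the high end = clavulanate BLA-blocked wells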
NOD2 BLA counter = counter-screen for NOD2-RIPK2 interaction inhibitors: BLA reporter | 1,200 tested, 57% active | CHO BLA reporter, CCF4 FRET ratio, counterscreen | shares compounds with NOD2 RIPK2 PPI | inhibition, % at 4.98 µM;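 active = mean inhibition above the low-control mean inhibition plus three low-control SD, cut at about 11% in these data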;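 note: 0% = DMSO only wells and 100% = clavulanate high control wells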
* = called active by the depositor. Only some compounds are listed: those with a hit (about 1.8% of all), similar ones and a draw of the others.

FC(F)(F)c1ccc(CNCCc2c[nH]c3ccccc23)cc1 was read as TLR9-MyD88 inh -7, LANA-H2A inh 0, NOD2 RIPK2 PPI 14, m5-HT2A agonist 2 and Rtt109 Vps75 7.
CC1CCN(C(CC(=O)c2ccccc2)C(=O)c2ccccc2)CC1 (stereo not given) was read as TLR9-MyD88 inh 0, NOD2 RIPK2 PPI 28*, m5-HT2A agonist -6, Rtt109 Vps75 0, NOD2 RIPK2 conf 12 and NOD2 BLA counter -3.
O=C1/C(=C\c2ccc(Cl)c(Cl)c2)N2CCC1CC2 was read as TLR9-MyD88 inh 1, LANA-H2A inh 2, NOD2 RIPK2 PPI -15, m5-HT2A agonist -1 and Rtt109 Vps75 22.
For O=C(CCCc1ccc(N(CCCl)CCCl)cc1)NCc1ccccc1 the results were TLR9-MyD88 inh 2, NOD2 RIPK2 PPI -5 and m5-HT2A agonist 3.
COC(=O)C1=C(c2ccccc2)C[C@@H]2CC[C@H]1N2C was read as TLR9-MyD88 inh 2, LANA-H2A inh -2, NOD2 RIPK2 PPI -2, m5-HT2A agonist -3 and Rtt109 Vps75 0.
Screening CN1CCN(c2ccc([N+](=O)[O-])c3no[n+]([O-])c23)CC1 returned TLR9-MyD88 inh 16, LANA-H2A inh 38*, NOD2 RIPK2 PPI 6, m5-HT2A agonist -11 and Rtt109 Vps75 -2.
For Cc1cc(OCC(=O)NCc2ccncc2)c2c3c(c(=O)oc2c1)CCCC3 the results were TLR9-MyD88 inh 4, LANA-H2A inh 2, NOD2 RIPK2 PPI -7, m5-HT2A agonist 3 and Rtt109 Vps75 -2.
For O=c1oc2ccccc2c(O)c1C(c1ccc([N+](=O)[O-])cc1)c1c(O)c2ccccc2oc1=O the results were TLR9-MyD88 inh 0, NOD2 RIPK2 PPI -1, m5-HT2A agonist 4, TLR4 MyD88 comp 9 and Rtt109 Vps75 68*.
For COC1CC2C=C(C)C=CC=CC(=O)NC(c3ccccc3)CC=CCCC(O)CC(=O)C2=C1O (stereo not given) the results were NOD2 RIPK2 PPI 67*, m5-HT2A agonist 21*, MOR ag counter 6.0*, m5-HT2A ag conf 19*, NOD2 RIPK2 conf 102* and NOD2 BLA counter 79*.
For CCOC(=O)c1ccccc1N the results were TLR9-MyD88 inh 3, NOD2 RIPK2 PPI -5, m5-HT2A agonist -6 and Rtt109 Vps75 2.
